Shown are actives, neighbours in structure and some others; about 4.6% of the full set was active somewhere.
Marburg entry inh = Marburg virus entry inhibition; 300,000 compounds, 1.8% hits; Marburg virus pseudotyped entry inhibition, cell reporter; Potency, µM (doses to about 37.8 µM), without a hit: at the top dose activity change, negative = inhibition, actives largely listed as inhibitors; calls by dose curve; tested in HEK293 cells
VACV Venus inh = vaccinia inhibition (Venus reporter); Vaccinia virus Venus reporter expression, fluorescence; Potency, µM (highest dose often 36.5 µM), for inactives: top-dose activity change, negative = inhibition, usual class: inhibitors; 330,000 compounds, 0.46% hits; AID 720580; calls by dose curve; tested in A549 cells; further: nearly all actives have a fitted effect of over 30% in size
VACV mCherry inh = inhibitors of vaccinia virus infection (mCherry reporter signal); Vaccinia virus mCherry reporter infection, fluorescence; Potency, µM (titrated, usually from 36.5 µM), inactives show top-dose activity change, negative = inhibition, usual class: inhibitors; 310,000 compounds, 0.63% hits; AID 720579; calls by dose curve; tested in A549 cells; further: nearly all actives have a fitted effect of over 35% in size
HCV inhibitor = HCV inhibition; Potency, µM (top dose mostly 41.8 µM), inactives show top-dose activity change, negative = inhibition, most hits filed as inhibitors; Huh7.5.1 HCVcc-Cre infection, luciferase reporter, 44 h; 340,000 compounds, 3.4% hits; active means well fitted inhibition curve with a large enough effect; inconclusive means small, poorly fitted or top-dose-only effect, or another doubt; inactive means no such curve, though single readings can be large or run the other way
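Cells (1,000/well) were plated 4 h before compound, then infected with HCVcc-Cre virus (~0.5 moi). After 44 h further culture, infection was read as luciferase luminescence following a 15 min substrate incubation at room temperature.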
Lassa entry inh = Lassa virus entry inhibition. Lassa virus pseudotype entry inhibition, cell reporter. Potency, µM (highest dose often 37.9 µM), for inactives: at the highest dose activity change, negative = inhibition, usual class: inhibitors. 300,000 compounds, 1.2% hits. AID 540256; calls by dose curve; tested in HEK293 cells; further: nearly all actives have a fitted effect of over 50% in size
An asterisk follows results filed as active; i = inactive; ? = inconclusive; nt = no result given; [ ] = remark or other dose. On the % scale 0 is the no-effect control and ±100 the full control effect; potency means the concentration at half of the fitted maximal effect.

SMILES	Marburg entry inh	VACV Venus inh	VACV mCherry inh	HCV inhibitor	Lassa entry inh
O=C(c1cc(-n2cnnc2)ccc1Cl)N1CCN(c2nc(-c3ccccc3)cs2)CC1	?	?	nt	10µM*	?
CC(C)(O)/C=C/C(=O)C(C)(O)C1C(O)CC2(C)C3CC=C4C(C=C(O)C(=O)C4(C)C)C3(C)C(=O)CC12C (configuration not stated)	0.11µM*	28µM*	7.9µM*	?	0.32µM*
C1=Cc2ccccc2/C1=C(\Cc1ccncc1)Oc1ccncc1	nt	?	-21%	nt	nt
O=C(NNc1ccccc1)c1sc2ccccc2c1Cl	nt	-18%	-12%	nt	nt
CCN1CCCC1CNC(=O)c1ccccc1Cl (configuration not stated)	?	-1%	nt	9%	-2%
COc1ccc(NS(=O)(=O)c2ccc(N3CCCCS3(=O)=O)cc2)cc1Cl	nt	-27%	-25%	nt	?
COc1ccc(-c2nnc3n(CCc4ccccc4)c(=O)c4ccccc4n23)c(OC)c1	10µM*	-3%	-11%	10%	?
Cc1ccccc1-c1nnc(SCC(=O)Nc2cccnc2Cl)o1	?	-12%	-16%	11%	2µM*
CCc1nc(C)cn1S(=O)(=O)c1cc(C)c(OC)c(C)c1C	?	?	-21%	2.8µM*	?
Cc1nn(C(C)C(=O)NCc2ccco2)c(C)c1[N+](=O)[O-] (configuration not stated)	nt	nt	nt	10%	nt
CCCOC(=O)Nc1nc(-c2ccc(C)cc2)c(C)s1	0%[46.1 µM]	-7%	i	-16%	11µM*
CCOc1ncccc1C(=O)N1CCN(C(c2ccccc2)c2ccccc2)CC1	?	-8%	-4%	11µM*	?
Cc1cc(C)c(C)c(S(=O)(=O)N2CCC(C(=O)NNC(=O)c3ccccc3O)CC2)c1C	2%	?	?	7.1µM*	?
CCC(C)NCCC(=O)Nc1ccc(Cl)c(S(=O)(=O)Nc2ccc(Cl)cc2)c1 (configuration not stated)	11µM*	-23%	-25%	?	7%
COc1ccc(-c2noc(CSCC(=O)Nc3cc(OC)c(OC)c(OC)c3)n2)cc1OC	nt	-6%	-14%	nt	10%[46.1 µM]
Cc1[nH][nH]c(=O)c1C(c1c(C)[nH][nH]c1=O)c1cn(Cc2ccc(F)cc2)c2ccccc12	-20%	-16%	-1%	-7%	-29%
O=C(Nc1nc(-c2ccccn2)cs1)c1cccc(S(=O)(=O)N2CCOCC2)c1	nt	nt	nt	3.5µM*	nt
Cc1cc(C(=O)N/N=C2\CC(=O)CC(C)(C)C2)c(C)n1-c1ccccc1	2.9µM*	nt	nt	-19%	20%
CCOC(=O)c1c(NC(=O)COC)sc(C)c1C	7%	-7%	nt	?	-13%
O=C(NCc1ccc(F)cc1)c1c2c(nc3ccccc13)CCN(Cc1ccccc1)C2	?	-2%	i	4%	-1%
Cc1cc(C)c(NC(=S)NC(=O)c2ccccc2)cc1C	nt	-21%	-3%	nt	nt
CCOC(=O)CSc1nc2c(sc(=S)n2-c2ccccc2OC)c(=O)n1Cc1ccco1	-4%	nt	nt	2.8µM*	5%
O=C(CS(=O)(=O)Cc1ccccc1)Nc1nc2c(s1)CCCC2	-3%	-17%	i	-5%	12%
Cc1csc2ncnc(NCCc3ccccn3)c12	nt	nt	nt	7.1µM*	nt
COc1ccc(C(C(=O)NC(C)(C)C)N(CCc2ccccc2)C(=O)CCC(=O)Nc2cc(C)on2)cc1 (configuration not stated)	8.9µM*	-23%	-23%	-16%	-4%
SMILES	Marburg entry inh	VACV Venus inh	VACV mCherry inh	HCV inhibitor	Lassa entry inh
FC(F)(F)COc1nc(N2CCOCC2)nc(N(c2ccccc2)c2ccccc2)n1	13µM*	?	?	?	?
O=c1cc(-c2ccc(O)cc2)oc2ccc3ccccc3c12	nt	nt	nt	13µM*	nt
Cc1ccc(S(=O)(=O)c2ccc([N+](=O)[O-])cn2)cc1	4µM*	-26%	?	?	?
OC(c1cccc(Cl)c1)(c1cccc(Cl)c1)C1CN2CCC1CC2 (configuration not stated)	?	-28%	-3%	16µM*	?
Cc1ccc(-c2ccc(/C=N\NC(=O)C3C(=O)NCC3c3ccccc3)o2)cc1Cl (configuration not stated)	-26%	?	?	8.9µM*	?
O=C(NC(C(=O)N/N=C/c1cccc2ccccc12)c1n[nH]c(=O)c2ccccc12)c1ccccc1 (configuration not stated)	?	?	nt	22µM*	?
Cc1ccc(N2CC(c3nnc(NC(=O)c4ccco4)s3)CC2=O)cc1C (configuration not stated)	14%[46.1 µM]	-16%	-15%	nt	15%[46.1 µM]
O=C(O)/C=C/C(=O)Nc1ccccc1-c1ccccc1NC(=O)/C=C/C(=O)O	3%	-3%	-18%	26%	?
CCOc1ccc(N(CC(=O)NC2CC3CCC2C3)S(=O)(=O)c2ccc(C)cc2)cc1 (configuration not stated)	nt	nt	nt	6.3µM*	nt
Cc1ccc2nc3c(cc(C(=O)NCCc4ccccc4)c(=N)n3CCCN3CCOCC3)c(=O)n2c1	?	-3%	-9%	?	nt
Cc1ccccc1C(=O)N(Cc1ccc(N(C)C)cc1)Cc1ccco1	-5%[46.1 µM]	-8%	-15%	nt	-8%[46.1 µM]

Bioassay records as filed in PubChem.
